The text below walks through data of ChEMBL document CHEMBL3988442, “University of Dundee, Small-Polar-MMV Screening Library” (2021).

For the experiment, the target named is AMP-activated protein kinase, AMPK (Homo sapiens) (UniProt P54646+O43741+P54619+Q9UGJ0+Q9Y478+Q13131+Q9UGI9). As to the kind of experiment: AMP-dependent Kinase enzyme assay. An in vitro enzyme assay that detects ADP turnover that is directly proportional to AMPK activity. This uses naive AMPK that is activated during the assay with MK-8722. The class given is functional. Set-up: scale not given: direction of the effect not stated beside the values. Conditions: 30 µM.
Take `Cc1ccc(F)c2c1CCCN2CC(=O)NC1CCS(=O)(=O)C1` (centres undefined): the Percent Effect is 3.51%. Regarding `O=C1NCCCC12CCN(Cc1ccc(-c3ccccc3)s1)C2` (centres undefined), the Percent Effect worked out at 6.83%. Next, `CCCN(CC(F)(F)F)S(=O)(=O)c1cc(C(N)=O)n(C)c1`: -4.23%.

Consider `CCN(Cc1ccoc1)c1ncc(S(N)(=O)=O)s1`, for which the Percent Effect is -1.73%. Next, `c1ccc(CCN2CCCC2c2cccc(Nc3nccs3)n2)cc1` (centres undefined): 3.49%; `O=C(Cc1ccon1)NC1CCCN(c2ccccc2F)C1=O` (centres undefined): 1.71%. Regarding `Cc1nn2cccnc2c1C(=O)NCc1ccnc(OCC2CC2)c1`, the Percent Effect came out at 4.11%. Under `CC(CC(=O)c1ccco1)NC(=O)c1ccccn1` (centres undefined) stands -8.76%. Under `Cc1noc(C)c1CN(C)C(=O)c1nc(N2CCCC2)ncc1Cl` stands 3.43%; under `CCn1cnnc1CCNc1nc(C)cc(C)c1C#N`, -7.29%. Under `COc1ccc(C)cc1CN(C)CC(N)=O` stands -2.2%. Turning to `Cc1[nH]ccc1C(=O)N1CCCC(c2ccc(C(=O)O)cc2)C1` (centres undefined), the Percent Effect is -0.307%. Under `Cc1cnc(C(NC(=O)NCc2nc(C3CC3)no2)C2CC2)s1` (centres undefined) stands 0.145%; under `CC1(C)Cc2nc(C(C)(C)C)ncc2C(NC(=O)C2(N)CC2)C1` (centres undefined), -16.9%. Next, `COC1CCCOC12CCN(C(=O)NCc1ccco1)CC2` (centres undefined): 13%.

On to `CCOc1cc(F)ccc1NC1CCN(CC(F)(F)F)C1=O` (centres undefined), for which the Percent Effect was -28.4%. Next, `Cc1noc(C)c1C(=O)N(C)C(C)c1ccncc1` (centres undefined): -0.736%; `COc1ccc2c(c1)CCCC2CC(=O)O` (centres undefined): -8.39%. In the case of `CC1(c2ncc(CN3CCN(c4ccccn4)CC3)cn2)CCCCO1` (centres undefined), the Percent Effect is 5.55%.

Take `CCCS(=O)(=O)NCc1ncc(C)c(OC)c1C`: the Percent Effect turned out to be 6.9%.

Regarding `CC(CNC(=O)CCn1cncn1)N1CCc2ccccc21` (centres undefined), the Percent Effect was determined as 6.66%.

For the compound `O=C(O)c1ccccc1-c1ccc(CN2CC(c3ccncn3)C2)o1`, the Percent Effect was 11.8%.

Turning to `Cc1oc(-c2ccco2)nc1CN1CCc2cnc(C(C)C)nc2C1`, the Percent Effect was -25.9%.

Turning to `CNc1ccc(C2CN(c3nc(C)cc(C)n3)CCO2)nc1` (centres undefined), the Percent Effect was determined as 18%. Next, `CCCc1cc(N(CCOC)CC(F)F)n2ncnc2n1`: 11.5%.

Take `Cc1cncc(C2CCN(Cc3ccncc3)CC2)n1`: the Percent Effect came out at 7.85%. Next, `CCOc1ccc(C(=O)NC2CCN(c3ncccn3)CC2)cc1C`: 0.756%. Next, `CN(Cc1ccncc1)Cc1cnn(-c2ccc(F)cc2)c1`: 11.6%; `CC(C(=O)N1CCC(c2[nH]ncc2-c2ccccc2)CC1)n1cncn1` (centres undefined): -1.59%. For `CN(C)CCCC(=O)NC1CC(C)(C)Cc2nc(C(C)(C)C)ncc21` (centres undefined), the Percent Effect stood at 8.49%.

In the case of `Cc1cc(N2Cc3cnn(CCO)c3C2)nc(-c2ccccc2)n1`, the Percent Effect is 4.37%. Under `Cc1nc(COC(=O)c2cccnc2C)no1` stands 3.04%; under `Cc1nnc(CN(C)CC(=O)NCCc2ccc(F)cc2)n1C`, 5.73%; under `Cc1cc(C)cc(NCCC(=O)NCc2cccnc2N(C)C)c1`, -2.62%. Next, `O=C(NCc1nncn1C1CC1)c1ccccc1Oc1cccnc1`: -0.563%. Consider `O=C(Cn1cc(Cl)cn1)N1CCNC1=O`, for which the Percent Effect was -8.6%.

For the compound `CCOc1ccc(NC(=O)NCCCN(C)S(C)(=O)=O)cc1C`, the Percent Effect was -4.23%. In the case of `COc1cccc(F)c1C(C)NC(=O)NCc1cnc(C)s1` (centres undefined), the Percent Effect was found to be 10.2%. Under `CNC(=O)c1cn2cc(-c3ccc(F)cc3)n(CC=C(C)C)c(=O)c2n1` stands 3.81%.
